Test results taken from PubChem BioAssay (EPA / NIEHS).
Inconclusive results are not listed. Calls of active or inactive are those of the source. The calls were made as follows: active = hit-call score of the fitted dose curve at least 0.9, where 1 is the maximum; inconclusive = response in the unintended direction; inactive = score below 0.9.

Tests used:
[1] = biological target: Estrogen receptor (Homo sapiens) (UniProt P03372); experiment: OT_ER_ERaERa_1440: Odyssey Thera (OT) 24-hour HEK293T Protein-Complementation Assay for Estrogen Receptor-alpha/-alpha Homodimer (AID 2283349);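 also: hits raise fluorescence above DMSO for agonists and antagonists alike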
How it was run: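 HEK293T cells stably expressing the human ER alpha ligand-binding domain (aa 310-547) as a homodimer PCA were dosed for 24 hours. Fluorescence intensity was read by laser scanning cytometry, and gain of signal was fitted relative to DMSO vehicle.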

[2] = biological target: Estrogen receptor (Homo sapiens) (UniProt P03372); experiment: OT_ER_ERaERa_0480: Odyssey Thera (OT) 8-hour HEK293T Protein-Complementation Assay for Estrogen Receptor-alpha/-alpha Homodimer (AID 2283351);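 also: rise in fluorescence from reassembled reporter fragments on ERα LBD homodimer in nucleus or whole cell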
How it was run: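 HEK293T, stable ERα LBD (aa 310-547) PCA homodimer; 8 h compound exposure; fluorescence intensity, laser scanning cytometer; positive fitting direction, DMSO baseline.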

[3] = biological target: T1, Estrogen receptor (Homo sapiens) + Estrogen receptor beta (Homo sapiens) (UniProt P03372+Q92731); experiment: OT_ER_ERaERb_0480: Odyssey Thera (OT) 8-hour HEK293T Protein-Complementation Assay for Estrogen Receptor-alpha/-beta Heterodimer (AID 2283352)
How it was run: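 Human HEK293T cells were treated for 8 hours and receptor heterodimerisation was detected through reconstitution of a fluorescent reporter split between ER-alpha and ER-beta ligand-binding domains. Activity was analysed as gain of signal against DMSO.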

[4] = biological target: T1, Estrogen receptor (Homo sapiens) + Estrogen receptor beta (Homo sapiens); experiment: OT_ER_ERaERb_1440: Odyssey Thera (OT) 24-hour HEK293T Protein-Complementation Assay for Estrogen Receptor-alpha/-beta Homodimer (AID 2283356);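 also: heteromer of ER alpha and ER beta binding domains; hits raise reporter fluorescence and both agonists and antagonists give an increase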
How it was run: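 24 h exposure; HEK293T PCA cells with ERα/ERβ LBD fragments; signal rise in nuclear or whole-cell fluorescence over vehicle.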

[5] = biological target: Estrogen receptor beta (Homo sapiens) (UniProt Q92731); experiment: OT_ER_ERbERb_0480: Odyssey Thera (OT) 8-hour HEK293T Protein-Complementation Assay for Estrogen Receptor-beta/-beta Homodimer (AID 2283357);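 also: active means signal gain over DMSO baseline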
How it was run: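 Fluorescence intensity, nuclear for agonists and nuclear plus cytoplasmic for antagonists, was quantified by laser scanning cytometry versus vehicle after 8 h treatment. The cells were HEK293T stably carrying ER beta LBD fragment-complementation partners.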

[6] = biological target: Estrogen receptor (Homo sapiens) (UniProt P03372); experiment: NVS_NR_hER: NovaScreen (NVS) Nuclear Receptor Binding Assay for human Estrogen Receptor (ER) (AID 2283348)
How it was run: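 Radioligand competitive displacement binding to estrogen receptor from MCF7 extract, cell-free; 18 h after dosing, scintillation read-out. Primary screen in duplicate at 25 uM; actives followed up in concentration series; loss of signal vs DMSO.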

[7] = biological target: Androgen Receptor/SRC-1 Co-activator, AR (gene 367) (UniProt P10275); experiment: OT_AR_ARSRC1_0960: Odyssey Thera (OT) 16-hour HEK293T Protein-Complementation Assay for Androgen Receptor/SRC-1 Co-activator (AID 2283353);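 also: actives raise the signal above DMSO so potency reflects increased AR and SRC-1 complex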
How it was run: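 Split-Venus PCA, AR/SRC-1 fusions, stable HEK293T; 16 h compound exposure; imaged at 488 and 635 nm; N/C ratio (488 nm channel), min 400 cells/image; positive-direction fit, DMSO baseline.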

[8] = biological target: Androgen Receptor/SRC-1 Co-activator, AR (gene 367) (UniProt P10275); experiment: OT_AR_ARSRC1_0480: Odyssey Thera (OT) 8-hour HEK293T Protein-Complementation Assay for Androgen Receptor/SRC-1 Co-activator (AID 2283354);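 also: hits raise the complementation signal above DMSO so AC50 marks enhancers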
How it was run: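 HEK293T cells stably expressing AR and SRC-1 fused to Venus YFP fragments, imaged 8 h after dosing. Complementation fluorescence scored as nuclear/cytoplasmic ratio at 488 nm in at least 400 cells per image; gain fitted versus DMSO.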

[9] = biological target: Bile acid receptor (Homo sapiens) (UniProt Q96RI1); experiment: NVS_NR_hFXR_Antagonist: NovaScreen (NVS) Nuclear Receptor Binding Assay for human Farnesoid X Receptor Antagonism (FXR) (AID 2283350)
How it was run: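 Cell-free TR-FRET ligand-binding read-out on human FXR (NR1H4) in antagonist mode, measured 1 h after dosing. Primary screen in duplicate at 25 uM, actives retested in concentration series; signal loss scored versus DMSO.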

Measured: AC50

Sequence of Androgen Receptor/SRC-1 Co-activator, AR (gene 367) (P10275 whole entry, looked up, the tested form may be a part): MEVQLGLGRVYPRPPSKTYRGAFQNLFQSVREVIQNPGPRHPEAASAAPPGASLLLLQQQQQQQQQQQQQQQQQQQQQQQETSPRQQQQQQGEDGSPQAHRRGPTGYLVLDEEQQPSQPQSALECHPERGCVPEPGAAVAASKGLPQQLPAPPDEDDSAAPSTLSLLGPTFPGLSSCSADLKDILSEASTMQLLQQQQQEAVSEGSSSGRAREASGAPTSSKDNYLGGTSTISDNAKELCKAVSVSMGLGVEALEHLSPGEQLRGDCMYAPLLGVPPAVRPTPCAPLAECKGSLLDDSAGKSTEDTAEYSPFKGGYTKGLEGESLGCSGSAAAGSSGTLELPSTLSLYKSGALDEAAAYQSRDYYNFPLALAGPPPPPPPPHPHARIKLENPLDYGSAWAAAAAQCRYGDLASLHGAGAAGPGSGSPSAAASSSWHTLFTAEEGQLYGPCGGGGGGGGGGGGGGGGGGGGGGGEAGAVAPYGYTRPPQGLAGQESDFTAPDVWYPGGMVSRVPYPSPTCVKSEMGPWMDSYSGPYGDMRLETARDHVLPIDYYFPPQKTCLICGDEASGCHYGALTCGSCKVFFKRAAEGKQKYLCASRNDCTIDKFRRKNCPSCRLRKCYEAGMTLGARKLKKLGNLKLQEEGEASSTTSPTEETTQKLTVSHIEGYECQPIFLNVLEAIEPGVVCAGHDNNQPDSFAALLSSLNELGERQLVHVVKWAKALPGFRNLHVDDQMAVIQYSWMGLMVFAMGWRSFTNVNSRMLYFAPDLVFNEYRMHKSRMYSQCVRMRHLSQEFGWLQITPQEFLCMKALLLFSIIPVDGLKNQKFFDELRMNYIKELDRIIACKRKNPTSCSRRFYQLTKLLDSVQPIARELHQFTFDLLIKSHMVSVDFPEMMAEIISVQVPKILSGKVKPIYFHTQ
T1 sequence (P03372 whole entry, looked up, the tested form may be a part): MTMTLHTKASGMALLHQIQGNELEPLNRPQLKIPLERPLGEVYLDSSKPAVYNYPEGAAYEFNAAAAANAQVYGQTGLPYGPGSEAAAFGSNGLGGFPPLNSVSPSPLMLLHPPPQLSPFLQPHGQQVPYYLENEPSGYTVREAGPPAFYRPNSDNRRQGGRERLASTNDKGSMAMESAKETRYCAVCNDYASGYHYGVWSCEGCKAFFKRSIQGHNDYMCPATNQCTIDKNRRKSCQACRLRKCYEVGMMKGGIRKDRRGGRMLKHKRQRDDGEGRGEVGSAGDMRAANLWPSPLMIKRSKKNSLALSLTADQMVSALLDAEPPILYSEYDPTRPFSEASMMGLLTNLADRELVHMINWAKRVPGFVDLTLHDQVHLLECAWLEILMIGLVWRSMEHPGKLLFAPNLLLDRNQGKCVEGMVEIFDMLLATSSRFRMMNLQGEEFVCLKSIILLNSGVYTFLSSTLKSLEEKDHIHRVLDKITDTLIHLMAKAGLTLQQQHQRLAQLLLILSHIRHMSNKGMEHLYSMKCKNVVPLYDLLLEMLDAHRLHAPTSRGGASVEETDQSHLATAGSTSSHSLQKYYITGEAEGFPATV
T1 sequence (Q92731 whole entry, looked up, the tested form may be a part): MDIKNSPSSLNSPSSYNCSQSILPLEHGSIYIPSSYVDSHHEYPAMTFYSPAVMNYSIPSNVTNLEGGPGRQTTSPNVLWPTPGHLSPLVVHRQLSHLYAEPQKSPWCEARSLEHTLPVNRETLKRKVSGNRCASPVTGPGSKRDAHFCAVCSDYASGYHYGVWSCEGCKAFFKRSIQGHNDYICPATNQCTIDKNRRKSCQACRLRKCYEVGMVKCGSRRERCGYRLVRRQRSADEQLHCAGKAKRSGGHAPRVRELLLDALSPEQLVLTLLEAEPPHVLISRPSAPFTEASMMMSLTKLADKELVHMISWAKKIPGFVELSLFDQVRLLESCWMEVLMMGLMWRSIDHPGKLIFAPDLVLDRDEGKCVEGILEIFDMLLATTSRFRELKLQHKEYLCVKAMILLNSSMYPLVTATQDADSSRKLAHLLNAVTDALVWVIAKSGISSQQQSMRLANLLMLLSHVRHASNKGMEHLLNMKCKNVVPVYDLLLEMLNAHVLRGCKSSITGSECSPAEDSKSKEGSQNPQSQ
Sequence of Estrogen receptor (Homo sapiens) (P03372 whole entry, looked up, the tested form may be a part): as the sequence (P03372 whole entry, looked up, the tested form may be a part) above
Sequence of Estrogen receptor beta (Homo sapiens) (Q92731 whole entry, looked up, the tested form may be a part): as the sequence (Q92731 whole entry, looked up, the tested form may be a part) above
Sequence of Bile acid receptor (Homo sapiens) (Q96RI1 whole entry, looked up): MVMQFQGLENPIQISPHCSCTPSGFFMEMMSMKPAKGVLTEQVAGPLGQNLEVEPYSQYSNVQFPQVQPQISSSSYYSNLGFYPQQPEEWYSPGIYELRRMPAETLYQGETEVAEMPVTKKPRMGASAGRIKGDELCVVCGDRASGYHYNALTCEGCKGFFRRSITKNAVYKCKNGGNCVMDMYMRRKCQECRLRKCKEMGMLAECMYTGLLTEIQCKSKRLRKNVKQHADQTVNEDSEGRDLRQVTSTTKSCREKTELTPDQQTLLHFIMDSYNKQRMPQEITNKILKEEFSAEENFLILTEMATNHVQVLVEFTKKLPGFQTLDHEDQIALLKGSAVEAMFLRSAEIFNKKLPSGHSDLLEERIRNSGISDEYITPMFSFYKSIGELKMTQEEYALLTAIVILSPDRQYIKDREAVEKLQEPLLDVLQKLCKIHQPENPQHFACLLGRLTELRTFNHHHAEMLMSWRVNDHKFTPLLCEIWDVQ

CC1(C)CON(Cc2ccccc2Cl)C1=O
inactive: [1] | [2] | [3] | [4] | [5]

CCCN(CC)CC1COC2(CCC(C(C)(C)C)CC2)O1 (stereo not given)
inactive: [1] | [2] | [5]
active: [4] 32.2 µM

O=P(O)(O)CCCl
inactive: [1] | [2]

N#Cc1c(Cl)cccc1Cl
inactive: [1] | [2] | [3] | [4] | [5]

CC(C)(C)C(=O)C(Oc1ccc(Cl)cc1)n1cncn1 (stereo not given)
inactive: [6] | [2] | [3] | [5]
active: [4] 58.6 µM

Cc1cnc(C2=NC(C)(C(C)C)C(=O)N2)c(C(=O)O)c1 (stereo not given)
not listed: [6] | [9]
inactive: all other assays above

CO/N=C(/C1=NOCCO1)c1ccccc1Oc1ncnc(Oc2ccccc2Cl)c1F
inactive: [1] | [2]

CC(C)NC(=O)N1CC(=O)N(c2cc(Cl)cc(Cl)c2)C1=O
inactive: [1] | [2]

O=C(Nc1ccccc1-c1ccc(Cl)cc1)c1cccnc1Cl
inactive: [1] | [2] | [3] | [4] | [5]

CCOc1nc(F)cc2nc(S(=O)(=O)Nc3c(Cl)cccc3Cl)nn12
inactive: [1] | [2] | [3] | [4] | [5]

CCSC(=O)N1CCCCCC1
inactive: [6] | [2] | [3] | [4] | [5]

Clc1cccc(C(Cl)(Cl)Cl)n1
not listed: [5] | [6] | [9]
inactive: all other assays above

Cc1cc(C)nc(Nc2ccccc2)n1
inactive: [1] | [2]

CN=C=S
inactive: [1] | [2]

CCCCC(O)(Cn1cncn1)c1ccc(Cl)cc1Cl (stereo not given)
active: [7] 72.5 µM | [8] 75.8 µM
not listed: [6]
inactive: all other assays above
